# Measurements published in PubChem BioAssay (Tox21).
# Records with an inconclusive call do not appear. A call without a number means that no potency is given here. Active and inactive are the calls of the source. Calls come from the whole dose curve; as a rule, active = well fitted curve in the direction sought with a large enough effect in the repeat runs; inconclusive = weak or mixed curves; inactive = no such curve, though single readings can be large; an effect the other way counts as inactive or inconclusive.
# Assay: qHTS assay to identify small molecule antagonists of the retinoid acid receptor (RAR) signaling pathway - cell viability counter screen (AID 1159551); note: nearly all actives have a fitted effect of over 35% in size
# Conditions: C3RL4 cells viability, ATP luminescence (CellTiter-Glo), 6 h; series mostly up to 92.4 µM
# Outline: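 ATP-based viability, C3RL4 cells, 6 h at 37 C with 1 uM final retinol co-added after compound; luminescence read 30 min post CellTiter-Glo, RT.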
row,Compound,Potency
1,CON(C)C(=O)Nc1ccc(Br)c(Cl)c1,inactive
2,CCCCCCCC(=O)Cl,inactive
3,C=CC=O,inactive
4,COc1cccc(C=O)c1,inactive
5,ClCOCCl,inactive
6,CC[C@H](O)C(C[C@H](C)N(C)C)(c1ccccc1)c1ccccc1,inactive
7,COc1cccc([C@@]2(O)CCCC[C@@H]2CN(C)C)c1,inactive

# Assay: qHTS assay to identify small molecule antagonists of the retinoic acid receptor (RAR) signaling pathway (AID 1159552; note: nearly all actives have a fitted effect of over 50% in size)
# Conditions: C3RL4 RARE luciferase reporter, retinol-stimulated, 6 h; series mostly up to 92.4 µM
# Outline: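 Luminescence from a RARE luciferase reporter in C3RL4 cells served as read-out. Cells received compounds together with 1 uM final retinol and incubated 6 hr at 37 C before detection reagent was added for 30 min at room temperature.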
row,Compound,Potency
1,S=C=S,inactive
2,CCCN1CCC[C@@H]2Cc3nc(N)ncc3C[C@H]21,inactive
3,ClCCCCCCCl,inactive
4,C=C(C)[C@H]1CN[C@H](C(=O)O)[C@H]1CC(=O)O,inactive
5,ClCCCCl,inactive
6,CC[C@H](O)C(C[C@H](C)N(C)C)(c1ccccc1)c1ccccc1,inactive
7,COc1cccc([C@@]2(O)CCCC[C@@H]2CN(C)C)c1,inactive

# Assay: qHTS assay to identify small molecule agonists of the retinoic acid receptor (RAR) signaling pathway (AID 1159553)
# Conditions: C3RL4 RARE luciferase reporter, agonist, 6 h; series mostly up to 73.3 µM
# Outline: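 Quantitative high-throughput format: the Tox21 10K library was tested on C3RL4 RARE-luciferase cells for 6 hr at 37 C and 5% CO2, with luminescence measured after a 30 min room-temperature reagent step.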
row,Compound,Potency
1,CN(C)CCN(C)C,inactive
2,O=C(CCl)NCO,inactive
3,Cc1ccc2c(c1)C1CN(C)CCC1N2 (stereo not drawn),inactive
4,CCC(=O)c1ccc(Cl)cc1,inactive
5,O=[N+]([O-])c1cccc(CCl)c1,inactive
6,CCOC(=O)NC(C)(C)Cc1ccc(Cl)cc1,inactive
7,CCOC(=O)C(Cl)Cc1cc(-n2nc(C)n(C(F)F)c2=O)c(F)cc1Cl (stereo not drawn),inactive
8,CCCCS(=O)(=O)Cl,inactive
9,c1ccc2c(c1)CCNC2,inactive
10,C#CCOC(=O)/C=C(C)/C=C/CC(C)CCCC(C)C (stereo not drawn),inactive
11,CCCCCCCCSC(=O)Oc1cc(Cl)nnc1-c1ccccc1,inactive
12,CN=CNc1ccc(C)cc1C,inactive
13,Cc1ccc(S(=O)(=O)N[C@@H](CCCCN)C(=O)CCl)cc1,inactive
14,CCC1(c2cccc(O)c2)CCCCN(C)C1 (stereo not drawn),inactive
